Measured values published in PubChem BioAssay (EPA / NIEHS).
Records with an inconclusive call do not appear. Active and inactive are the calls of the source. The calls were made as follows, unless noted: active = hit-call score of the fitted dose curve at least 0.9, where 1 is the maximum; inactive = score below 0.9.

Legend:
[1] = ATG_TAL_CIS: Attagene CIS-FACTORIAL HepG2 Assay for human TAL Basal Promoter (AID 2282966); conditions: HepG2 Attagene cis-factorial TAL promoter reporter; actives raise or lower the signal;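 also: background control endpoint measuring basal TAL promoter reporter mRNA not a specific factor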
Procedure, shortened: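 Readout: reporter mRNA, fluorescence by CE. System: HepG2, transient multi-reporter transfection, endogenous TF activity. Exposure: 24 h. Analysis: bidirectional, DMSO-normalized; background control.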

[2] = ATG_TGFb_CIS: Attagene CIS-FACTORIAL HepG2 Assay for human Transforming Growth Factor (TGF) (AID 2282967); conditions: HepG2 Attagene CIS TGFb reporter, mRNA transcription; actives raise or lower the signal
Procedure, shortened: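 After a 24-hour incubation with compound, transfected HepG2 cells were lysed for RNA; reporter cDNA was amplified, fluorescently end-labeled and separated by CE. DMSO served as baseline for bidirectional fits.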

[3] = ATG_VDRE_CIS: Attagene CIS-FACTORIAL HepG2 Assay for human Vitamin D Receptor Element (VDRE) (AID 2282968); conditions: HepG2 VDRE cis-reporter transcription, actives raise or lower the signal
Procedure, shortened: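 Transiently transfected HepG2 cells carrying cis-regulated reporter transcription units were exposed for 24 h. Reporter mRNA was measured by RT-PCR with fluorescent labelling and capillary electrophoresis, and fitted in both directions against DMSO.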

[4] = target: Estrogen receptor (Homo sapiens) (UniProt P03372); experiment: ATG_ERa_TRANS: Attagene TRANS-FACTORIAL HepG2 Assay for human Estrogen Receptor alpha (ERa) (AID 2282970; active = hit-call score of the fitted dose curve at least 0.9, where 1 is the maximum); conditions: HepG2 Attagene TRANS ERa GAL4 reporter, mRNA
Procedure, shortened: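 Transactivation via ERa-Gal4 chimera in HepG2; 24 hour incubation; reporter mRNA detected by fluorescence RT-PCR and capillary electrophoresis.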

[5] = target: X-box-binding protein 1 (Homo sapiens) (UniProt P17861); experiment: ATG_Xbp1_CIS: Attagene CIS-FACTORIAL HepG2 Assay for human X-box Binding Protein 1 (XBP1) (AID 2282972); conditions: HepG2 XBP1 cis-element reporter, Attagene multiplex; actives raise or lower the signal
Procedure, shortened: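 HepG2 cells transiently transfected with cis-regulated multiple reporter transcription units; endogenous transcription factor activity measured 24 hours after chemical dosing. Reporter mRNA quantified by RT-PCR, 6-FAM primer extension, HpaI digestion and capillary electrophoresis; bidirectional fitting versus DMSO.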

[6] = ATG_M_19_TRANS: Attagene TRANS-FACTORIAL HepG2 Assay for M19 Transcription Factor (Internal Marker) (AID 2282974; active = hit-call score of the fitted dose curve at least 0.9, where 1 is the maximum); conditions: HepG2 Attagene TRANS-FACTORIAL M19 internal marker reporter
Procedure, shortened: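 Cells: human HepG2, transiently transfected with multiplexed reporter transcription units. Exposure: 24 h. Detection: RT-PCR of reporter mRNA with capillary electrophoresis. Analysis: gain-of-signal vs DMSO.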

[7] = target: Nuclear receptor subfamily 1 group I member 3 (Homo sapiens) (UniProt Q14994); experiment: ATG_CAR_TRANS: Attagene TRANS-FACTORIAL HepG2 Assay for human Constitutive Androstane Receptor (CAR) (AID 2282969; active = hit-call score of the fitted dose curve at least 0.9, where 1 is the maximum;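 also: activators raise reporter mRNA above DMSO so AC50 marks induction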); conditions: HepG2 Attagene TRANS-FACTORIAL CAR reporter
Procedure, shortened: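 HepG2 cells transiently transfected with GAL4-UAS reporter units; TRANS format reads activity of exogenous chimeric NR-Gal4 protein. After 24 h dosing, reporter mRNA quantified by RT-PCR, 6-FAM labelling and capillary electrophoresis; gain of signal fitted against DMSO.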

[8] = target: Estrogen-related receptor gamma (Homo sapiens) (UniProt P62508); experiment: ATG_ERRg_TRANS: Attagene TRANS-FACTORIAL HepG2 Assay for human Estrogen-Related Receptor gamma (ERRg) (AID 2282977; active = hit-call score of the fitted dose curve at least 0.9, where 1 is the maximum;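 also: hits increase reporter signal over DMSO so potencies reflect activators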); conditions: HepG2 Attagene TRANS reporter, ERRg transactivation
Procedure, shortened: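 Transfect HepG2 with multiple GAL4-UAS reporter transcription units; dose chemicals 24 h; isolate RNA, reverse-transcribe with oligo(dT), PCR-amplify, label with 6-FAM, digest with HpaI; size fragments by capillary electrophoresis. DMSO serves as negative control.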

[9] = ATG_GAL4_TRANS: Attagene TRANS-FACTORIAL HepG2 Assay for GAL4 (Internal Marker) (AID 2282976; active = hit-call score of the fitted dose curve at least 0.9, where 1 is the maximum); conditions: HepG2 Attagene TRANS GAL4 internal marker reporter
Procedure, shortened: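 Fluorescence from capillary electrophoresis of labelled RT-PCR products quantifies reporter mRNA induction after 24 h dosing of HepG2 cells carrying transfected GAL4-UAS reporter transcription units. Vehicle DMSO serves as baseline.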

[10] = target: Steroid hormone receptor ERR1 (Homo sapiens) (UniProt P11474); experiment: ATG_ERRa_TRANS: Attagene TRANS-FACTORIAL HepG2 Assay for human Estrogen-Related Receptor alpha (ERRa) (AID 2282971; active = hit-call score of the fitted dose curve at least 0.9, where 1 is the maximum); conditions: HepG2 Attagene TRANS reporter, ERRa transactivation
Procedure, shortened: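 HepG2 cells were transiently transfected with multiple GAL4-UAS reporter units, then dosed with compound for 24 h. Total RNA was reverse-transcribed, reporter cDNA PCR-amplified and fluorescently labelled, and fragments resolved by capillary electrophoresis; induction was compared with DMSO.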

Measured: AC50

X-box-binding protein 1 (Homo sapiens), sequence (P17861 whole entry, looked up): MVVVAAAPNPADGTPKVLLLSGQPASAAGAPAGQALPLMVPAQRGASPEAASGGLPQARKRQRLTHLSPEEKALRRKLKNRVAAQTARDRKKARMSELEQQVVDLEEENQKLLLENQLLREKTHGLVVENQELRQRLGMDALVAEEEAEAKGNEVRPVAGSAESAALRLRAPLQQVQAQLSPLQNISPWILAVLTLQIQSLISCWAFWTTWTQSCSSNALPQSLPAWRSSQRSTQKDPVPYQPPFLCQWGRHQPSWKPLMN
Estrogen receptor (Homo sapiens), sequence (P03372 whole entry, looked up, the tested form may be a part): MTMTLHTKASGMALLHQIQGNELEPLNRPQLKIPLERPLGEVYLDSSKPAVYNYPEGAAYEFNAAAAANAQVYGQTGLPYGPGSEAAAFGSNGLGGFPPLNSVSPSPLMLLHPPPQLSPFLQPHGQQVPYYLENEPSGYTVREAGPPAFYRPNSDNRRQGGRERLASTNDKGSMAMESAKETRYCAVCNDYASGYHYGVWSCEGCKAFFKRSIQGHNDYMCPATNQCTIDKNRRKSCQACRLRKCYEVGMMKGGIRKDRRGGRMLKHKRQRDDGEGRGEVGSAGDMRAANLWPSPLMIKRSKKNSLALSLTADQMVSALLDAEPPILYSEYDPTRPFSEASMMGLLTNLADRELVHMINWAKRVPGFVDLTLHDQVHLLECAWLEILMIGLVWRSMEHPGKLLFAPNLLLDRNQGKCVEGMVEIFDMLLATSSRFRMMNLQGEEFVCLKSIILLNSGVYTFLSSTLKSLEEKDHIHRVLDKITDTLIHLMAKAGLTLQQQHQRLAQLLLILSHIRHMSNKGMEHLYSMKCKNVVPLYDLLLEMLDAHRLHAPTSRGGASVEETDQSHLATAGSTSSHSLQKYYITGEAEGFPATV
Nuclear receptor subfamily 1 group I member 3 (Homo sapiens), sequence (Q14994 whole entry, looked up, the tested form may be a part): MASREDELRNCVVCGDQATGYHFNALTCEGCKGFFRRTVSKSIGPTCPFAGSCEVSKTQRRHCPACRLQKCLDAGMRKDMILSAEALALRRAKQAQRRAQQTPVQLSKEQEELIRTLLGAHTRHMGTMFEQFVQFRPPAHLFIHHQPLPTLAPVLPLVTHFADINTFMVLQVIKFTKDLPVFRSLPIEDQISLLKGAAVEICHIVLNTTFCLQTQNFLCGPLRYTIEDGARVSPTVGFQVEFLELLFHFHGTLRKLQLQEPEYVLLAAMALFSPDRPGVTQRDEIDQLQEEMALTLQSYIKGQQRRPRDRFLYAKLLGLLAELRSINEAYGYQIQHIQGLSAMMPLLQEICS
Estrogen-related receptor gamma (Homo sapiens), sequence (P62508 whole entry, looked up, the tested form may be a part): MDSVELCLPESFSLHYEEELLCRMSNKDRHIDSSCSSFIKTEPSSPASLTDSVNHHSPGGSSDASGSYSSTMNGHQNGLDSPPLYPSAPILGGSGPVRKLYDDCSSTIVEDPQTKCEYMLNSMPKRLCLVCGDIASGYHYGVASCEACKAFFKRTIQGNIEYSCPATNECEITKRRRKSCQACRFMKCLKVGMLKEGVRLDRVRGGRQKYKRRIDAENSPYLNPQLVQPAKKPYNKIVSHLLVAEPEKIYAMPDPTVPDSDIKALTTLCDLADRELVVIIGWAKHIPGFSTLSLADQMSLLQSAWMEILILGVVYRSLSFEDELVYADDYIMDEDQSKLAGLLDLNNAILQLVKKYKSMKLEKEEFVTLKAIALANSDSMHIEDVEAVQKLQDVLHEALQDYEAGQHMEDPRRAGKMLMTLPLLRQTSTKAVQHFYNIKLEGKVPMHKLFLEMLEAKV
Steroid hormone receptor ERR1 (Homo sapiens), sequence (P11474 whole entry, looked up, the tested form may be a part): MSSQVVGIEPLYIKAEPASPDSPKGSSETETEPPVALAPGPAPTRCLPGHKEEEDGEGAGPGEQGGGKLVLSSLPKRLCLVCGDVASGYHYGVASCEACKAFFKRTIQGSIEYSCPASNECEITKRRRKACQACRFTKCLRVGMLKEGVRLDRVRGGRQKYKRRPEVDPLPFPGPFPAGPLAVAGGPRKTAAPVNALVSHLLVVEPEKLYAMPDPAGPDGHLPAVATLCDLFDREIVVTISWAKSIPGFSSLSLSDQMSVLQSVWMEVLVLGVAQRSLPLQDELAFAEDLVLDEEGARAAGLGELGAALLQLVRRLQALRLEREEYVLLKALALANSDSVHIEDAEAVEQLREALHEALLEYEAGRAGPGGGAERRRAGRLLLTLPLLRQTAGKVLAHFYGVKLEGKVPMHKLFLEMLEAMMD

Cc1ccc([N+](=O)[O-])cc1S(=O)(=O)O
inactive: [1] | [2] | [3] | [4] | [5] | [6]

CC1(C)O[C@@H]2C[C@H]3[C@@H]4C[C@H](F)C5=CC(=O)C=C[C@]5(C)[C@@]4(F)[C@@H](O)C[C@]3(C)[C@]2(C(=O)CO)O1
inactive: [1] | [2] | [3] | [5]
active: [4] 9.67 µM

CCCCCCOc1cc(C)c(O)c(C)c1C
inactive: [1] | [2] | [7] | [8]
active: [3] 9.58 µM

COc1ccc2nc(N)sc2c1
inactive: [1] | [2] | [3] | [4] | [5]

CCOC(=O)CC(C(C)=O)C(C)=O
inactive: [1] | [2] | [3] | [4] | [5] | [6]

C=C(C)C(=O)OCC(C)C
inactive: [1] | [2] | [3] | [4] | [5] | [6] | [9]

CCCCC(CC)CCC(CC(C)C)OS(=O)(=O)O (stereo not drawn)
inactive: [1] | [2] | [3] | [4] | [5]

CC/C=C\C/C=C\C/C=C\CCCCCCCC(=O)O
active: [3] 62.7 µM
inactive: [1] | [2] | [4]

CCCCNc1ccc(NCCCC)c2c1C(=O)c1ccccc1C2=O
inactive: [1] | [2] | [3] | [4] | [5] | [6]

COc1ccc(-c2coc3cc(O)ccc3c2=O)cc1
inactive: [1] | [2] | [3] | [5]
active: [4] 1.21 µM

Cc1cc(O)c(Cl)c(C)c1Cl
inactive: [1] | [2] | [3] | [5]
active: [4] 26.8 µM

O=C(O)C(c1ccc(Cl)cc1)c1ccc(Cl)cc1
inactive: [1] | [2] | [3] | [5] | [6] | [9]
active: [4] 7.33 µM

O=C(/C=C/C=C/c1ccc2c(c1)OCO2)N1CCCCC1
active: [1] 100 µM | [3] 2.53 µM
inactive: [2] | [4] | [10] | [5] | [9]

CCN(CC)c1ccc(C(=O)c2ccccc2C(=O)O)c(O)c1
inactive: [1] | [2] | [4] | [5]
active: [3] 1.7 µM

C[Si](C)(C)O[Si](O)(O)O
inactive: [1] | [2] | [3] | [4] | [5]

Oc1ccc(Cl)cc1Cc1cc(Cl)ccc1O
inactive: [1] | [4]
active: [2] 11.1 µM | [3] 7 µM | [5] 6.64 µM
